Data: PubChem BioAssay (EPA / NIEHS)
Where “and” joins values, the source holds several entries; their conditions need not be identical. Equal entries are not always repeated. Calls of active or inactive are those of the source. How the source made its calls: active means hit-call score of the fitted dose curve at least 0.9, where 1 is the maximum; inactive means score below 0.9.

Experiment: BSK_3C_VCAM1: BioMAP Diversity Plus: 3C Assay for Vascular cell adhesion molecule 1 (VCAM1) Biomarker Activity (AID 2282999)
Settings: BioMAP 3C HUVEC, VCAM1 ELISA, cytokine-stimulated; actives raise or lower the signal
Protocol: BSK_3C is a cell-based, multiplexed-readout assay that uses umbilical vein endothelium, a human vascular primary cell, with measurements taken at 24 hours after chemical dosing in a 96-well plate.BSK_3C_VCAM1 is an assay component measured in the BSK_3C assay. It measures VCAM-1 antibody related to regulation of gene expression using ELISA technology.Data from the assay component BSK_3C_VCAM1 was analyzed into 1 assay endpoint. This assay endpoint, BSK_3C_VCAM1, was analyzed with bidirectional fitting relative to DMSO as the negative control and baseline of activity. Using a type of binding reporter, gain or loss-of-signal activity can be used to understand changes in the signaling as they relate to the gene VCAM1. Furthermore, this assay endpoint can be referred to as a primary readout, because this assay has produced multiple assay endpoints where this one serves a signaling function. To generalize the intended target to other relatable targets, this assay endpoint is annotated to the cell adhesion molecules intended target family, where the subfamily is Immunoglobulin CAM.
The levels of cell surface (or secreted, indicated by the prefix "s") biomarker endpoints were measured by ELISA. Overt cytotoxicity to cells in confluent adherent cultures (all systems other than the BT system) was assessed by measuring total protein levels using sulforhodamine B (SRB) staining in parallel cultures at the time of biomarker measurements, indicated as SRB endpoints. For proliferation assays for adherent cell types, individual cell types are cultured at sub-confluence and relative cell numbers quantified by SRB staining at time points optimized for each system (48 h: 3C and CASM3C systems; 72 h: BT and HDF3CGF systems; 96 h: SAg system). SRB was performed by staining cells with 0.1% SRB after fixation with 10% TCA and reading wells at 560 nm.Viability and proliferation of PBMC (T cells) was quantified by Alamar Blue reduction for the SAg and BT systems. For PBMC viability (referred to as PBMC Cytotoxicity within the assay endpoint names), cells were plated (75,000/well in a 96-well plate) and then chemical samples added for 1 h before addition of activators, SEB and TSST-1 (20 ng/mL final concentration each). Cells were incubated for 90 h. Then, Alamar Blue (20 uL/well) (Invitrogen, Cat DAL1100) was added for 6 h, and the plates were read with a fluorescence microplate reader at 546/580 nm (excitation/emission). For PBMC proliferation, cells were plated and activated as above but incubated for only 16 h prior to addition of Alamar Blue. Plates were read after 6 h.

With `CC(C)(C)C(=O)CCl` as the compound, how does the AC50 read?
Its AC50 is 20 µM (active).

Which outcome does the source give for `CC(C)(C)C(O)C(Oc1ccc(-c2ccccc2)cc1)n1cncn1` (stereo not drawn) here?
Its outcome is “inactive”.

Which AC50 does the source give for `O=C1C(Cl)=C(Cl)C(=O)C(Cl)=C1Cl` here?
Its AC50 is 11.9 µM (active).

For `O=[N+]([O-])O`, which outcome is on record?
Its outcome is “inactive”.

For `CC1(C)[C@H](C(=O)O[C@H](C#N)c2cccc(Oc3ccccc3)c2)[C@@H]1C=C(Br)Br`, which outcome is on record?
The outcome was “inactive”.

For `O=C(O)CCCc1ccc(N(CCCl)CCCl)cc1`, which AC50 is on record?
Its AC50 is 31.8 µM (active) and 28.7 µM (active).

Which AC50 does the source give for `COC(C)(C)CCC[C@H](C)C/C=C/C(C)=C/C(=O)OC(C)C` here?
Its AC50 is 28.8 µM (active).

Which outcome does the source give for `Cc1ccc(OP(=O)(Oc2ccc(C)cc2)Oc2ccc(C)cc2)cc1` (tested in a mixture with another compound) here?
Its outcome is “inactive”.

With `O=[N+]([O-])C=Cc1ccccc1` as the compound, how does the AC50 read?
Its AC50 is 6.25 µM (active).

With `CCCOC(=O)c1ccccc1C(=O)OCCC` as the compound, how does the outcome read?
Its outcome is “inactive”.

Which AC50 does the source give for `c1ccc(Nc2ccc3ccccc3c2)cc1` here?
Its AC50 is 34.8 µM (active).

With `CCC(C)c1cc([N+](=O)[O-])cc([N+](=O)[O-])c1OC(=O)C=C(C)C` (stereo not drawn) as the compound, how does the AC50 read?
The AC50 was 20 µM (active).

With `C=CCN(CC=C)C(=O)C(Cl)Cl` as the compound, how does the outcome read?
Its outcome is “inactive”.

With `N#CCCCCC#N` as the compound, how does the outcome read?
Its outcome is “inactive”.

For `O=S(=O)(c1ccccc1)c1ccccc1`, which outcome is on record?
The outcome was “inactive”.

Which outcome does the source give for `Oc1cc(Cl)ccc1Cl` here?
The outcome was “inactive”.

With `O=P1(NCCCl)OCCCN1CCCl` (stereo not drawn) as the compound, how does the outcome read?
Its outcome is “inactive”.

For `CCc1cc(C)cc(CC)c1-c1c(OC(=O)C(C)(C)C)n2n(c1=O)CCOCC2`, which outcome is on record?
Its outcome is “inactive”.

For `O=C(CCl)c1ccccc1`, which AC50 is on record?
Its AC50 is 3.06 µM (active).

With `O=C1C=CC(=O)C=C1` as the compound, how does the AC50 read?
The AC50 was 13.8 µM (active) and 20 µM (active).

With `O=[N+]([O-])c1ccc(Cl)cc1` as the compound, how does the outcome read?
Its outcome is “inactive”.

For `COCC(=O)N(c1c(C)cccc1C)N1CCOC1=O`, which outcome is on record?
The outcome was “inactive”.

With `CC(C)(c1cc(Cl)c(O)c(Cl)c1)c1cc(Cl)c(O)c(Cl)c1` as the compound, how does the AC50 read?
Its AC50 is 13.4 µM (active).

For `O=c1c2ccccc2c(=O)c2c1cc(Cl)c1[nH]c3c([nH]c12)c(Cl)cc1c(=O)c2ccccc2c(=O)c13`, which outcome is on record?
Its outcome is “inactive”.

Which AC50 does the source give for `CCCCCCCCCCCC#N` here?
The AC50 was 32.3 µM (active).

With `Nc1ccc(-c2ccc(N)c(N)c2)cc1N` as the compound, how does the outcome read?
The outcome was “inactive”.

Which AC50 does the source give for `CC(=O)/C=C/c1ccccc1` here?
The AC50 was 20 µM (active).

For `[Cd+2].[Cl-].[Cl-]`, which outcome is on record?
The outcome was “inactive”.

With `CC(C)CCCCCCCOP(=O)(Oc1ccccc1)Oc1ccccc1` as the compound, how does the AC50 read?
The AC50 was 11.2 µM (active).

With `CC(C)CCCCCCCOC(=O)c1ccccc1C(=O)OCCCCCCCC(C)C` as the compound, how does the outcome read?
Its outcome is “inactive”.

For `CCCC[N+](CCCC)(CCCC)CCCC`, which outcome is on record?
Its outcome is “inactive”.

With `Oc1ccc(C2(c3ccc(O)cc3)c3ccccc3-c3ccccc32)cc1` as the compound, how does the AC50 read?
The AC50 was 15.6 µM (active) and 14 µM (active).

With `O=c1[nH]c(Cl)c(Cl)cc1Cl` as the compound, how does the outcome read?
Its outcome is “inactive”.

Which outcome does the source give for `Clc1ccc(-c2ccccc2)cc1` here?
Its outcome is “inactive”.

For `CNC(=O)Oc1cc(C)c(SC)c(C)c1`, which AC50 is on record?
The AC50 was 20 µM (active).

With `C=CC(=O)OCC(CC)CCCC` (stereo not drawn) as the compound, how does the AC50 read?
The AC50 was 20 µM (active).

With `CC(C)COP(=O)(OCC(C)C)OCC(C)C` as the compound, how does the outcome read?
Its outcome is “inactive”.

For `COc1ccc(CO)cc1`, which outcome is on record?
The outcome was “inactive”.
